# Source: ChEMBL document CHEMBL4513216, “Probing the Open Global Health Chemical Diversity Library for Multistage-Active Starting Points for Next-Generation Antimalarials” (ACS Infect Dis, 2020)
# Screen size: about 69,000 compounds; about 8,600 (12%) showed an effect of 50% or more. The full list was thinned out, with strong results kept by preference.
# System: Plasmodium berghei
# Assay: Screen against P. berghei liver stage (PbLuc), transformed with Luciferase, at 10uM
# Format: functional, HepG2
# Conditions: tested at 10 uM
row,SMILES,INHIBITION [%]
1,O=C(NCC(=O)N1CC2(CCCC2)c2c(F)cccc21)C1CC1,40.5
2,O=C(Cc1cccc(F)c1)N1CCCCC1c1ccn2ccnc2n1 (centres undefined),9.1
3,COCCCNc1ncnc2c1CCN(C(=O)CC1C=CCC1)CC2 (centres undefined),48.2
4,Cc1cc(CN2CCC(CNC(=O)CN3CCCCCC3)C2)[nH]n1 (centres undefined),10.7
5,O=S(=O)(c1cccs1)N1CCCn2cnc(CO)c2C1,26.3
6,CN1CC[C@]2(CN(S(C)(=O)=O)C[C@H]2c2ccccc2)C1=O,48.4
7,CCC[C@@H]1CN(c2cncc(C(=O)N3CCOCC3)n2)C[C@H]1N(C)C,-31.7
8,Cc1ccc2cc(C(=O)N3CCN(C(=O)c4ccoc4)CC3)[nH]c2c1,24.8
9,CCCC(=O)N(CCN1CCOCC1)c1nc2c(OC)ccc(C)c2s1,-0.473
10,Cc1cccc(-c2ccc3nc(C4CCN(CC5CC5)CC4)nn3c2)c1,46.8
11,CC(C)c1nc(CNCC2CCCN2c2cccnn2)cs1 (centres undefined),-16.8
12,O=C1CC(c2ccncc2)C2(CCN(C(=O)c3cccs3)CC2)N1 (centres undefined),73
13,CC(O)CN1CCc2[nH]nc(C(c3ccccc3)c3ccccc3)c2C1 (centres undefined),-12.1
14,CCOc1cccc(NC(=O)c2cc(C)on2)n1,44.1
15,CC(C1CCN(Cc2ccc(OC(F)F)cc2)CC1)N1CCOCC1 (centres undefined),33.7
16,O=C(CN1CCc2sccc2C1)Nc1ccnc2ccnn12,82.2
17,N#Cc1cccc(N2CC3(CCN(C(=O)c4cccnc4)C3)CC2=O)c1 (centres undefined),19.9
18,O=C(c1ccnnc1)N1CCC2(CC1)CCN(C(=O)c1cccnc1)C2,16.8
19,CN1CC2(CNCCN(C(=O)Nc3ccccc3)C2)CC1=O (centres undefined),-36.8
20,COc1nccnc1-c1cc(NC2CCCC2)nc2[nH]ccc12,60
21,Cc1cc(C)n(CC2CCCCN2C(=O)CCc2ccncc2)n1 (centres undefined),4.52
22,Cc1nc(C)n(CC2CCCN(CC(=O)Nc3cccnc3)C2)n1 (centres undefined),57.2
23,Cc1cc(C)c2c(N3CCC(C(=O)N4CCOCC4)CC3)ncnc2n1,30.9
24,Cc1ccc(S(=O)(=O)N2CCC3(CC(C(=O)NCC(C)C)=NO3)C2)cc1 (centres undefined),-10.2
25,COCC[C@]1(O)CCN(C(=O)CCn2c(C)cccc2=O)C[C@H]1C,1.94
26,Cc1ccc(C(=O)NC2CCN(CC(=O)N(C)c3ccccc3)CC2)o1,7.27
27,CCC(C)c1cc(C(=O)N(CC(=O)NC)c2cccc(F)c2)on1 (centres undefined),3.04
28,Cc1c(C(=O)NCc2ccnc(OCC(F)(F)F)c2)cnn1C,-6.11
29,CC(C)COC1CC2(CCN(C(=O)Cc3ccccn3)CC2)C1,64.7
